MITF inh: inhibitors of MITF, primary screen, MITF inhibitor project, cell-based, luminescence | actives 0.28% (n = 37,000) | TRPM1 promoter luciferase, 24 h | inhibition, % (test concentration not listed); in the data active means inhibition above about 85%; inconclusive means no clear call, values can overlap the other calls; inactive means below about 68%;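 further: human melanocyte line stably carrying TRPM1 promoter luciferase reporter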
NOMO-1 viab: NOMO-1 AML cell viability reduction, primary screen, STK33 inhibitor project, CellTiter-Glo luminescence; NOMO-1 AML viability, 72 h; inhibition, % (test concentration not listed); actives 7.5% (n = 37,000); AID 2330, 2010; in the data active means inhibition above about 80%; inconclusive means no clear call, values can overlap the other calls
Hedgehog inh: Hedgehog pathway signaling inhibitors, primary screen, luminescence, Shh-LIGHT2 cells, Gli-luciferase; Shh-LIGHT2 Gli-luciferase reporter, 30 h; inhibition, % (no concentration beside the values); actives 2.1% (n = 22,000); AID 2313, 2010;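 active means mean inhibition across valid replicates above about 65%, limit read from the data; inconclusive means mean under the limit, yet half or more replicates past it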;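 further: pathway switched on by Shh-conditioned medium diluted 1 in 25 in low serum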
Active calls of the source: *; u = inconclusive; x = no result given. Rows were chosen to be rich in hits. Some 7.8% of all compounds tested hit in one or more screens of this group.

SMILES	MITF inh	NOMO-1 viab	Hedgehog inh
C[C@@H]1CN([C@H](C)CO)C(=O)c2cccc(NC(=O)Nc3ccc(C(F)(F)F)cc3)c2O[C@@H]1CN(C)Cc1ccc(C(F)(F)F)cc1	6	111*	33
CCCCCCCCC[C@@H](O)CC(=O)CCc1ccc(O)c(OC)c1	2	92*	-13
COc1ccc(-n2nc3cc(C)c(NC(=O)COc4ccc(Cl)cc4Cl)cc3n2)cc1	-13	u	x
Cc1ccc(-c2nc3ccccc3[nH]2)cc1NC(=O)COc1cccc([N+](=O)[O-])c1	-4	19	x
COc1ccc(NC(=O)C(C)N(c2ccc(C)c(C)c2)S(C)(=O)=O)cc1 (stereo unspecified)	-5	21	x
COc1ccc(S(=O)(=O)Nc2ccc3c(c2)C(=O)N([C@@H](C)CO)C[C@@H](C)[C@@H](CN(C)Cc2ccc(C(=O)Nc4ccccc4N)cc2)O3)cc1	17	110*	x
Cc1ccc(S(=O)(=O)N(C)C[C@@H]2Oc3c(NC(=O)Nc4ccccc4)cccc3C(=O)N([C@@H](C)CO)C[C@H]2C)cc1	4	31	5
CS(=O)(=O)N(CC(=O)Nc1ccc(I)cc1)c1cccc2ccccc12	59	43	x
COc1ccc(S(=O)(=O)Nc2ccc3c(c2)CC(=O)N([C@@H](C)CO)C[C@H](C)[C@@H](CN(C)CC2CCCCC2)O3)cc1	12	109*	20
Cc1cccc(-c2nnc(SCC(=O)c3ccccc3)n2-c2ccccc2)c1	9	2	x
Cc1cc(C)nc(Nc2n[nH]c(CSc3nc4ccccc4s3)n2)n1	20	13	x
O=[N+]([O-])c1cccc(COc2ccc(-c3cnc4ccccc4n3)cc2)c1	-2	-30	x
C[C@H](CO)N1C[C@H](C)[C@H](CN(C)Cc2ccc(Cl)c(Cl)c2)Oc2c(NC(=O)c3nc4ccccc4s3)cccc2C1=O	8	104*	-32
CS(=O)(=O)N(CC(=O)Nc1ccc(F)cc1)c1cccc2ccccc12	1	-3	x
CCn1c(SCC(=O)Nc2ccc(Br)cc2C)nnc1-c1ccccc1F	12	4	x
CCc1cccc(OCC(=O)Nc2cc([N+](=O)[O-])ccc2O)c1	46	16	x
CCC1(COC(NC(=O)c2ccc(Cl)cc2Cl)(C(F)(F)F)C(F)(F)F)COC1	13	34	13
C[C@@H]1CN([C@@H](C)CO)C(=O)Cc2cc(N(C)C)ccc2O[C@@H]1CN(C)Cc1ccc(C(=O)Nc2ccccc2N)cc1	55	140*	x
COc1ccc(C(=O)NCCSc2ccccn2)cc1	39	25	x
O=C1c2ccccc2C(=O)N1C(CO)C(O)c1ccccc1 (stereo unspecified)	11	25	-21
COC(=O)c1c(NC(=S)NC(C)c2ccncc2)sc2c1CCC(C)C2 (stereo unspecified)	19	30	x
Cc1nc(Oc2ccc(NC(=O)c3ccccc3)cc2)c2c3c(sc2n1)CCC3	17	133*	x
CCn1c(SCC(=O)Nc2cccc3ccccc23)nnc1-c1ccco1	-20	26	x
C[C@H]1CN([C@@H](C)CO)C(=O)Cc2cc(NC(=O)Nc3cccc4ccccc34)ccc2O[C@H]1CN(C)Cc1ccc(C(F)(F)F)cc1	20	106*	-41
Cc1oc(-c2ccc3c(c2)OCCO3)cc1C(=O)NCC(=O)O	86*	2	x
SMILES	MITF inh	NOMO-1 viab	Hedgehog inh
CCC(C)S(=O)(=O)c1oc(-c2ccc(C)cc2)nc1S(=O)(=O)c1ccccc1 (stereo unspecified)	51	116*	x
O=C(Nc1sc2c(c1C(=O)NCc1ccco1)CCCC2)c1ccc([N+](=O)[O-])cc1	12	15	x
C[C@H]1CN([C@@H](C)CO)C(=O)Cc2cc(NC(=O)CCCCCC(=O)Nc3ccccc3N)ccc2O[C@@H]1CN(C)CC1CC1	-6	21	x
C[C@@H]1CN([C@H](C)CO)C(=O)c2cccc(NC(=O)Nc3ccc(F)cc3)c2O[C@@H]1CN(C)S(=O)(=O)c1cccs1	5	22	49
N#Cc1ccc(N2CCCN(C(=S)NC3CCCC3)CC2)nc1	-11	23	35
c1csc(-c2nnc(CSc3cccc4cccnc34)o2)c1	-30	112*	x
COc1ccc(CCNC(=S)NCCc2ccccc2)cc1OC	16	13	2
COc1ccc(N(C(C)C(=O)Nc2ccc(Cl)cc2C)S(C)(=O)=O)cc1 (stereo unspecified)	10	32	x
C[C@@H]1CCCCO[C@H](CN(C)S(=O)(=O)c2ccc(F)cc2)[C@@H](C)CN([C@H](C)CO)C(=O)c2cc(NS(=O)(=O)c3ccc(F)cc3)ccc2O1	18	24	-28

High-throughput results: PubChem, Broad Institute
